Assay results published in ChEMBL document CHEMBL2218924, “A broad activity screen in support of a chemogenomic map for kinase signalling research and drug discovery” (Biochem J, 2013).

Tests used:
[1] = molecular target: T1, Ephrin type-A receptor 3 (Homo sapiens) (UniProt P29320); conditions: at 10 µM
T1 sequence (whole entry): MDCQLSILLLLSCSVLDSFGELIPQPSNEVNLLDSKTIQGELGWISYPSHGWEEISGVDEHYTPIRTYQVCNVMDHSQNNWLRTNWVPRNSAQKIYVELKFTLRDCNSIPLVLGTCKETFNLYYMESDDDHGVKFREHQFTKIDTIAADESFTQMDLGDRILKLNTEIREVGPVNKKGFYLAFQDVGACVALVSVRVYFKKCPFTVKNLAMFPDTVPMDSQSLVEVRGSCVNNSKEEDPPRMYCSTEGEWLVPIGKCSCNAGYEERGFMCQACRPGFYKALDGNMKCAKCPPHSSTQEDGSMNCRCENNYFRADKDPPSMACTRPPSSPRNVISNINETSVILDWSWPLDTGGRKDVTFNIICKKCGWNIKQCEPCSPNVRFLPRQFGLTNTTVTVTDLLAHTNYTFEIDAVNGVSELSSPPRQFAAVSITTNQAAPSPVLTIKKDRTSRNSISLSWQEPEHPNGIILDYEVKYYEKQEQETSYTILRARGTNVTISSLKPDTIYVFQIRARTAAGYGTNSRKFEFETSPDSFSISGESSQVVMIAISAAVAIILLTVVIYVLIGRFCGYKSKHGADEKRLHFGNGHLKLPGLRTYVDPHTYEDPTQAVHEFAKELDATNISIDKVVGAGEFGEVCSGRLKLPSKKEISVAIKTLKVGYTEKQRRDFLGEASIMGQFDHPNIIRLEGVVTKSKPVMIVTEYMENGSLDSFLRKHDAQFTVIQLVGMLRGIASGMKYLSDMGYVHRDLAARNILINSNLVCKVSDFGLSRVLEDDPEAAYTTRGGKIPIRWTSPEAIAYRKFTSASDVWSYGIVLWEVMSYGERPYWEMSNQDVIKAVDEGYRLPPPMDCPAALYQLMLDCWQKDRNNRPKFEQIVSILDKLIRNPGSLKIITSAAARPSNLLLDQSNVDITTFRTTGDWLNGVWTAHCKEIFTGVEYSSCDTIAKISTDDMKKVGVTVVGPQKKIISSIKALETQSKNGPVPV

[2] = molecular target: Ephrin type-A receptor 7 (Homo sapiens) (UniProt Q15375); conditions: at 1 µM
[3] = molecular target: Ephrin type-A receptor 7 (Homo sapiens) (UniProt Q15375); conditions: at 10 µM
[4] = molecular target: T2, Ephrin type-B receptor 1 (Homo sapiens) (UniProt P54762); conditions: at 1 µM
T2 sequence (whole entry): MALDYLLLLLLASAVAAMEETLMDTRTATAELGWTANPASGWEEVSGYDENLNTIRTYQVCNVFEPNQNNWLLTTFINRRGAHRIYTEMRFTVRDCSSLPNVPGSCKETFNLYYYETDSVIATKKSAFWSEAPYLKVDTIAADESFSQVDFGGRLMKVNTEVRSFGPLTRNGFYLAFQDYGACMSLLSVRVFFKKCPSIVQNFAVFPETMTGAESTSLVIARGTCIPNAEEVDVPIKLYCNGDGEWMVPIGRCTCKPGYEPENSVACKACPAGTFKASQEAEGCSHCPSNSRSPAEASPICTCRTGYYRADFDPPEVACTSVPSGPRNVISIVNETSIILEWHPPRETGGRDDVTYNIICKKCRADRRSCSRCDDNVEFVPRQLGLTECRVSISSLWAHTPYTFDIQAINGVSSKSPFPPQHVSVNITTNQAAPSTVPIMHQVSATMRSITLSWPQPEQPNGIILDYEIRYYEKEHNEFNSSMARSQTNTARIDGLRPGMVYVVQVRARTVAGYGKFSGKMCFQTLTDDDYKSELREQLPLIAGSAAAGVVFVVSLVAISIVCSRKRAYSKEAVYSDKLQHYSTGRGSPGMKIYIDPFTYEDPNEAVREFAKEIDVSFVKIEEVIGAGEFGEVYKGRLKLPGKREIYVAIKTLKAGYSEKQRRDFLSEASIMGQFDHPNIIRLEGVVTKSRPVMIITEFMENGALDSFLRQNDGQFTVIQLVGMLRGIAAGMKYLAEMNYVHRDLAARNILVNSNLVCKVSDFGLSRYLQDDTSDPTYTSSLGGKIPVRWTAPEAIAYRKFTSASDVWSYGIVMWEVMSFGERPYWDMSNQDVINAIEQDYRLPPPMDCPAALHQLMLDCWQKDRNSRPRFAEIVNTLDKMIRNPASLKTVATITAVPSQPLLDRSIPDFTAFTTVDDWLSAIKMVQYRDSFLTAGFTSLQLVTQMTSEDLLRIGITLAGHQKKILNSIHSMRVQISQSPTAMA

[5] = molecular target: Focal adhesion kinase 1 (Homo sapiens) (UniProt Q05397); conditions: at 1 µM
[6] = molecular target: T3, Ephrin type-A receptor 8 (Homo sapiens) (UniProt P29322); conditions: at 1 µM
T3 sequence (whole entry): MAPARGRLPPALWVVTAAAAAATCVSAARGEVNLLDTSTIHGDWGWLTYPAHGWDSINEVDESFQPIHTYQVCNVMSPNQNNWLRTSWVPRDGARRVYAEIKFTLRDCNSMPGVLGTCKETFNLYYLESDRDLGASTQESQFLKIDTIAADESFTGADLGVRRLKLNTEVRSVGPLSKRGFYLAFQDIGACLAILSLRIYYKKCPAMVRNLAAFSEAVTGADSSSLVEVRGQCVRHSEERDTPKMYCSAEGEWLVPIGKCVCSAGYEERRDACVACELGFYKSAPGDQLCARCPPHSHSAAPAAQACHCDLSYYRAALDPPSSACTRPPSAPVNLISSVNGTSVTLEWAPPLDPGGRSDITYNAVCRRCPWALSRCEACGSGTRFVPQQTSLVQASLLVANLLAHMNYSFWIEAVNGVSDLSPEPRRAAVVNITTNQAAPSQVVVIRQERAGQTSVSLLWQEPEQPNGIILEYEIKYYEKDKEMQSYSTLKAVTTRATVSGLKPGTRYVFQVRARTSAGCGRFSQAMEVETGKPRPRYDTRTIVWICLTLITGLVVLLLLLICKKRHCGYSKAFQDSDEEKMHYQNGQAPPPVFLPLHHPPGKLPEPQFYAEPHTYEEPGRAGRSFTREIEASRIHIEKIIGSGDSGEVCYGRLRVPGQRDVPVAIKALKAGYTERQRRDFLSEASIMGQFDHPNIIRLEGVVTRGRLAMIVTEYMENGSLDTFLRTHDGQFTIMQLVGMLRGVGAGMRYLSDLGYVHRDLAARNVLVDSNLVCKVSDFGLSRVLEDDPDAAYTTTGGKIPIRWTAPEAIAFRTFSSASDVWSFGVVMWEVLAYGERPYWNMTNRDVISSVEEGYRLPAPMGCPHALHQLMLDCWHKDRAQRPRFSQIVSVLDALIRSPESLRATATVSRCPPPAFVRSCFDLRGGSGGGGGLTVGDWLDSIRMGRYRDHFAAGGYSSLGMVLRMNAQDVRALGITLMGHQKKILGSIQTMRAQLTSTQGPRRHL

[7] = molecular target: T3, Ephrin type-A receptor 8 (Homo sapiens); conditions: at 10 µM
[8] = molecular target: T2, Ephrin type-B receptor 1 (Homo sapiens); conditions: at 10 µM
[9] = molecular target: T4, Ephrin type-B receptor 2 (Homo sapiens) (UniProt P29323); conditions: at 1 µM
T4 sequence (whole entry): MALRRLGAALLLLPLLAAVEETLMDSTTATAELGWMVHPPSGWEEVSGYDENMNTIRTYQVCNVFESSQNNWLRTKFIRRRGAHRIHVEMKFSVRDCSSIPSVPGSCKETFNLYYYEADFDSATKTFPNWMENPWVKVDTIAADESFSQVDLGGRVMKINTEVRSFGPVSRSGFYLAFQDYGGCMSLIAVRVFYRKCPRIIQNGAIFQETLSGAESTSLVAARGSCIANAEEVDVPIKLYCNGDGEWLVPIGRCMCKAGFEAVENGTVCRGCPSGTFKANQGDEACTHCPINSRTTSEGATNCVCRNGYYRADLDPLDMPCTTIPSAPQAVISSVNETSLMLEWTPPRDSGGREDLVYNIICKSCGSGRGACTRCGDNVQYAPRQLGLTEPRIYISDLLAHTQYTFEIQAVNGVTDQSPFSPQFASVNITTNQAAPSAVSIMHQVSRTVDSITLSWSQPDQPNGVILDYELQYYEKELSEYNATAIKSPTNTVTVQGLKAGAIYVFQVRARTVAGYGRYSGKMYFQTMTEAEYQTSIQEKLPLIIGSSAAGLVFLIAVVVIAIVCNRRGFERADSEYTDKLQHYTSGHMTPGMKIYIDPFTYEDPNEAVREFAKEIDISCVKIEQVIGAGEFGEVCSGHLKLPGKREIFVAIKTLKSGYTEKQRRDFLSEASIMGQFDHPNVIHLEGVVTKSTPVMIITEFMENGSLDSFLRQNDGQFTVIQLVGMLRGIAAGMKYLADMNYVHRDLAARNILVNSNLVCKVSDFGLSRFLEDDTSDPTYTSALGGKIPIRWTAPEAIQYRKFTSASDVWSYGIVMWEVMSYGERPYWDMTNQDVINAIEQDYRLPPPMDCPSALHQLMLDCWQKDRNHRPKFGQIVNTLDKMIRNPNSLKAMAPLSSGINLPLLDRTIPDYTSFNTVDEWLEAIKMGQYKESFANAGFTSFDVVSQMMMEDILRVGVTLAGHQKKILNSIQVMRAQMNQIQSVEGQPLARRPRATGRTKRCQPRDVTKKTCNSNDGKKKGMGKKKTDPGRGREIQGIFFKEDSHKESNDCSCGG

[10] = molecular target: T4, Ephrin type-B receptor 2 (Homo sapiens); conditions: at 10 µM
[11] = molecular target: T5, Ephrin type-B receptor 3 (Homo sapiens) (UniProt P54753); conditions: at 1 µM
T5 sequence (whole entry): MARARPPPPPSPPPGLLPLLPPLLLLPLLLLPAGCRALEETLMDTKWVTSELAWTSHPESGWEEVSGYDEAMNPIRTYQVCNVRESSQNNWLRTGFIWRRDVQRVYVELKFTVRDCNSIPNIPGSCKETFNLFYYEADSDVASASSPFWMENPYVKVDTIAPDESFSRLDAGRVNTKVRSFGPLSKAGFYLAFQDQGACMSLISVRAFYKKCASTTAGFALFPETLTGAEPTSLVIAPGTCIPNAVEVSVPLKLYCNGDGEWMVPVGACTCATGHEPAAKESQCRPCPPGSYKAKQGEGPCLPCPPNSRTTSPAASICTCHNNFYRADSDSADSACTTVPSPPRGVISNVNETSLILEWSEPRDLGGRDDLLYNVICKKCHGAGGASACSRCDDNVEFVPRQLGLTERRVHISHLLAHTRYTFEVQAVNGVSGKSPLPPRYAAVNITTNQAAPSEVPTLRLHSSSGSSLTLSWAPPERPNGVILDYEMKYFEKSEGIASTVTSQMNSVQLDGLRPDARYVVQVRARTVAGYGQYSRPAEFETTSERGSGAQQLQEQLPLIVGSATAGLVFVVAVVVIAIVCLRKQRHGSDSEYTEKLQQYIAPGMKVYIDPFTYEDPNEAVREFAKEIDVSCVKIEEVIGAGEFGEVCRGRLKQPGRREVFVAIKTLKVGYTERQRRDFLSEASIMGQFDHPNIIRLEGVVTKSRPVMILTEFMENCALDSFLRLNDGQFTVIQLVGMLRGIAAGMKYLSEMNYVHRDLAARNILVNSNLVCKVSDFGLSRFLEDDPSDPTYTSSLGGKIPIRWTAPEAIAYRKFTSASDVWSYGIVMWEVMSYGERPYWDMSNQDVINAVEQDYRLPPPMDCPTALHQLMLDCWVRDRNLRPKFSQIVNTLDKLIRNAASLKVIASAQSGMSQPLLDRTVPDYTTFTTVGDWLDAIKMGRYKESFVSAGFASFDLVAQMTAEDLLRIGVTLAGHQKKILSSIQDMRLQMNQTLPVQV

[12] = molecular target: T6, Ephrin type-B receptor 4 (Homo sapiens) (UniProt P54760); conditions: at 10 µM
T6 sequence (whole entry): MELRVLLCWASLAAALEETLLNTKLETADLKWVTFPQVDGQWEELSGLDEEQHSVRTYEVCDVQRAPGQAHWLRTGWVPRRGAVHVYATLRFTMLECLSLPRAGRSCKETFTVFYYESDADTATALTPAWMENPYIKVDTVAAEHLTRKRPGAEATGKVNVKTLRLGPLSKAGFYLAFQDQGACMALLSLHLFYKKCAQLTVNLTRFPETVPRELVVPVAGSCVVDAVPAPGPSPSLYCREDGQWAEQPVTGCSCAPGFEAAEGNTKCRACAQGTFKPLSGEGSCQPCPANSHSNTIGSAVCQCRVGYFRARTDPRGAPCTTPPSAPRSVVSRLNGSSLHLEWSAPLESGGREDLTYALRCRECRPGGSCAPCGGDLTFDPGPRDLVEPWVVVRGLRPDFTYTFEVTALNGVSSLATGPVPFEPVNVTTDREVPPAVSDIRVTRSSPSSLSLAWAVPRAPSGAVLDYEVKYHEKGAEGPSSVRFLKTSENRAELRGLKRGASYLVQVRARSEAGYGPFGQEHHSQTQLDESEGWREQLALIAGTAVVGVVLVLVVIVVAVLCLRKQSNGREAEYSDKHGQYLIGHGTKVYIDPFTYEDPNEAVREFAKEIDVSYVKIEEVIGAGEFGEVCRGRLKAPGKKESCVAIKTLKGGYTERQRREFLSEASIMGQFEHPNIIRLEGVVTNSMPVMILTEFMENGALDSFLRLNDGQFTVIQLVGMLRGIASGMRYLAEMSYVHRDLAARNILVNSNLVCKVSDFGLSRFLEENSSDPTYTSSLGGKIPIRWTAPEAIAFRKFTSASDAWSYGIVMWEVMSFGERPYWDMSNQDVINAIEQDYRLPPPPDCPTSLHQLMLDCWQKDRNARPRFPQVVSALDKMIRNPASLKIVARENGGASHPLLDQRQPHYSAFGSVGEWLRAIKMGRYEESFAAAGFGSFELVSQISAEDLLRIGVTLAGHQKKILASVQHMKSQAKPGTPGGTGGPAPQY

Chain of Focal adhesion kinase 1 (Homo sapiens) (Q05397 2-1052 limits assumed): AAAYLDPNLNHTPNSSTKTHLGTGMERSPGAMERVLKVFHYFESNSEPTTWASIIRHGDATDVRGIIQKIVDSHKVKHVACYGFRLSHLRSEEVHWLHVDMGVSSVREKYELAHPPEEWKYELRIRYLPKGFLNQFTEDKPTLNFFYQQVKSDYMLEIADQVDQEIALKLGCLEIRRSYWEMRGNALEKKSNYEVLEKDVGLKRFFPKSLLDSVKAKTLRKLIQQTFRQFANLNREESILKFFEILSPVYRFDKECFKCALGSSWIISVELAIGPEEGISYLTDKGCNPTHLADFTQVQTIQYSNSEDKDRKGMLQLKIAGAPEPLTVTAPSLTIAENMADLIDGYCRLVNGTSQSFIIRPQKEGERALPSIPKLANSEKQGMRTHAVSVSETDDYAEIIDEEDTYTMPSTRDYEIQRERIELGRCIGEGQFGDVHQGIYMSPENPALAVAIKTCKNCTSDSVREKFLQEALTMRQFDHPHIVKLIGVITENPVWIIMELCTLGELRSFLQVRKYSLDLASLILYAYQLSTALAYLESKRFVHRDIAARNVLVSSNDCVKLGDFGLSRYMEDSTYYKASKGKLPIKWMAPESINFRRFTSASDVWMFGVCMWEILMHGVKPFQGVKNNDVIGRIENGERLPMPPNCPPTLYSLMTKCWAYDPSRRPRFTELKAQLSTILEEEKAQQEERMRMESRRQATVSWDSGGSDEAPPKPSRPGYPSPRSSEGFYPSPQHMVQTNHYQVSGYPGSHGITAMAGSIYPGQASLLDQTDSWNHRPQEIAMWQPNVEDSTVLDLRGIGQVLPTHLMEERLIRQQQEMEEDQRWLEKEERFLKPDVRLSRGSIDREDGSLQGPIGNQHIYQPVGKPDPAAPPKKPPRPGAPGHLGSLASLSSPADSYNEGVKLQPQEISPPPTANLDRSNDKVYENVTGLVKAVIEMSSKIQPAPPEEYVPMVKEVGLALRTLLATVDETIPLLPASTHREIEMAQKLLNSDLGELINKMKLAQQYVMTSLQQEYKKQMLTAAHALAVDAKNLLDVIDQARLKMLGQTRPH
Chain of Ephrin type-A receptor 7 (Homo sapiens) (Q15375 28-998 limits assumed): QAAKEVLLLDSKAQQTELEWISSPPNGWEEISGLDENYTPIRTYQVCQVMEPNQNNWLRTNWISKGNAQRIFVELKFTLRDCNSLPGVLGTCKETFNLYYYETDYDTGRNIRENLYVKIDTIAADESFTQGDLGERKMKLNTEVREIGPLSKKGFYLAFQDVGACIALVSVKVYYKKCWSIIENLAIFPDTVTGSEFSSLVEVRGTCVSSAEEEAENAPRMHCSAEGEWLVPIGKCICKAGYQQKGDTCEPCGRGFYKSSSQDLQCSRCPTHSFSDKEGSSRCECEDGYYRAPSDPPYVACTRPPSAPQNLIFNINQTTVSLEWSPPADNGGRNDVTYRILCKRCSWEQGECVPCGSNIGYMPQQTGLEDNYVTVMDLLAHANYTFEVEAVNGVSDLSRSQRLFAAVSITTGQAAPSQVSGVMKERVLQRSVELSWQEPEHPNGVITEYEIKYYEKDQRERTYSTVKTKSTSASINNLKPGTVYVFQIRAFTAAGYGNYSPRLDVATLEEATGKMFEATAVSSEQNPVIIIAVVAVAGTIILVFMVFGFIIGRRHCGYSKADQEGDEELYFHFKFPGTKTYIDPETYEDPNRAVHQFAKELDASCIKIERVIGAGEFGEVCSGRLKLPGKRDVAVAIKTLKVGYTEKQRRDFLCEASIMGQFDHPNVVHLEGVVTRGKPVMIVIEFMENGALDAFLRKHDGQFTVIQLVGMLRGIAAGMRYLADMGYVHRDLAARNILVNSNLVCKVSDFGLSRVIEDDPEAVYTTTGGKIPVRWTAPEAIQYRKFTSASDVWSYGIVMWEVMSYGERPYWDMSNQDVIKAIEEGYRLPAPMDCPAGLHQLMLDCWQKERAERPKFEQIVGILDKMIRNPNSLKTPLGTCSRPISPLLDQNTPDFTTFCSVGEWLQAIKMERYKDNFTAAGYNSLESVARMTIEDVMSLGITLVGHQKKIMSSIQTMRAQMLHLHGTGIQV

| Compound | residual activity [1] [%] | residual activity [2] [%] | residual activity [3] [%] | residual activity [4] [%] | residual activity [5] [%] | residual activity [6] [%] | residual activity [7] [%] | residual activity [8] [%] | residual activity [9] [%] | residual activity [10] [%] | residual activity [11] | residual activity [12] [%] |
| --- | --- | --- | --- | --- | --- | --- | --- | --- | --- | --- | --- | --- |
| CCOC(=O)c1c(C)[nH]c(/C=C2\C(=O)Nc3ccccc32)c1C | 99 | 97 | 93 | 97 | 133 | – | – | – | – | – | – | – |
| O=C(Nc1nc2ccccc2n1CCN1CCOCC1)c1cccc([N+](=O)[O-])c1 | 81 | – | – | 100 | 131 | 108 | 103 | 103 | 113 | 110 | 110% (inactive) | 109 |
